# In the library only some 11% were active in any assay of this set; here they are far more common.
# NIH3T3 tox – Cytotoxic Profiling in NIH 3T3 Cell Line of Diverse Libraries Using Quantitative High-Throughput Screening | NIH 3T3 viability, CellTiter-Glo ATP luminescence, 48-72 h | hit rate 4.3% among 94,000 | Potency, µM (titrated, usually from 96.7 µM), for inactives: top-dose activity change, negative = cytotoxicity, actives largely listed as inhibitors; also: % is scaled to controls: 0 for no effect and ±100 for the full control effect; nearly all actives have a fitted effect of over 55% in size
#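 Cytotoxicity was measured by CellTiter-Glo ATP luminescence after 48 or 72 h compound exposure at 37 °C. Mouse NIH 3T3 fibroblasts were seeded at 400 cells/well and dosed by 23 nL pin transfer.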
# FLuc inh-1 – Firefly luciferase inhibition profiling of diverse chemical library using quantitative high-throughput screening; hit rate 2.5% among 76,000; purified P. pyralis luciferase, luminescence, biochemical; Potency, µM (doses to about 115 µM), actives largely listed as inhibitors; Luciferin 4-monooxygenase (Photinus pyralis), P08659; also: % is scaled to controls: 0 for no effect and ±100 for the full control effect; nearly all actives have a fitted effect of over 65% in size
#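 Luminescence read by CCD imager after adding enzyme (10nM final) to wells holding compound, titrated in qHTS. Substrates 10uM each D-luciferin and ATP; buffer 50mM Tris acetate pH 7.5, 10mM Mg acetate, Tween-20, BSA.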
# hNpr1 antagonist – Natriuretic polypeptide receptor (hNpr1) antagonism - Primary qHTS | Atrial natriuretic peptide receptor 1 (Homo sapiens), P16066 | Potency, µM (top dose mostly 46.3 µM), for the others: at the top dose activity change, negative = inhibition, hits mostly inhibitors | HEK293 hNpr1 GloSensor cGMP, ANP-stimulated luminescence | hit rate 1.6% among 76,000; calls by dose curve; also: % is scaled to controls: 0 for no effect and ±100 for the full control effect; nearly all actives have a fitted effect of over 60% in size
# Target sequence (P16066 whole entry, looked up): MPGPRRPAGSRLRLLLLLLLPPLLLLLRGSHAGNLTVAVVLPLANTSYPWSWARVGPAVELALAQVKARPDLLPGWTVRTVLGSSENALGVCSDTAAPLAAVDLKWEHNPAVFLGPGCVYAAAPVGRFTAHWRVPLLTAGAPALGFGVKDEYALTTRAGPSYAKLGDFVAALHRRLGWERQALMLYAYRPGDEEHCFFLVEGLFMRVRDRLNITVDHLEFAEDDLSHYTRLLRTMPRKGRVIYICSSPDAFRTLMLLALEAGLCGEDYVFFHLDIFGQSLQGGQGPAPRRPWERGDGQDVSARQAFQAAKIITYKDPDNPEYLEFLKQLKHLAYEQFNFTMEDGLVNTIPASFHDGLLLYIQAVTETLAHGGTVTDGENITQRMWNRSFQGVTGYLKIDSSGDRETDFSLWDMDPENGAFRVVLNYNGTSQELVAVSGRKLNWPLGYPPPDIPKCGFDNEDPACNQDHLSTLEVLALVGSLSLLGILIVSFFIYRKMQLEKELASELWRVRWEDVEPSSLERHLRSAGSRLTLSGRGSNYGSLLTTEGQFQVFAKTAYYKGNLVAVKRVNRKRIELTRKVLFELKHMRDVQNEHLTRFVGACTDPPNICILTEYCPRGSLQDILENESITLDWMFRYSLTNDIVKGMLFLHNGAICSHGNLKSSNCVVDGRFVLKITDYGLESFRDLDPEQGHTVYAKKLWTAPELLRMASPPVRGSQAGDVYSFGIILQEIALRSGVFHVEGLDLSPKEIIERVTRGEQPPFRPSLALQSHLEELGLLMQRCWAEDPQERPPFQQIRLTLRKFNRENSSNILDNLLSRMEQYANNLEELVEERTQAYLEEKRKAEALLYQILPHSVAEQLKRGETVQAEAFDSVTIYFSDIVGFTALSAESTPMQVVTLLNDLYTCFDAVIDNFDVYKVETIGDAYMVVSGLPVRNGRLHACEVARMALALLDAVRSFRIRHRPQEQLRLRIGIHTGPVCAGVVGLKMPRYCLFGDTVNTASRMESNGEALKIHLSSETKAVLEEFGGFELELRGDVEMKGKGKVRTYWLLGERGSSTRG
#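 HEK293 cells stably expressing human Npr1 and cGMP GloSensor pGS-40F, loaded 2 h with 2% GloSensor reagent, given compound 30 min at room temperature. Luminescence read before and 20 min after 0.1 nM hNppA.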
# HEK cytotox – Cytotoxic Profiling in HEK 293 Cell Line of Diverse Libraries Using Quantitative High-Throughput Screening; HEK 293 viability, ATP luminescence (CellTiter-Glo), 48-72 h; Potency, µM (top dose mostly 115 µM), for inactives: top-dose activity change, negative = cytotoxicity, hits mostly inhibitors; hit rate 6.6% among 94,000; also: % is scaled to controls: 0 for no effect and ±100 for the full control effect; nearly all actives have a fitted effect of over 60% in size
#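 Luminescence from cellular ATP, measured with CellTiter-Glo, indicates HEK 293 viability. Cells plated at 250 cells/well are treated with compound for 48 or 72 hr at 37 degree Celsius before reagent addition.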
# FLuc SDR -ATP – Firefly luciferase (FLuc-C-HiBiT) SDR gain of signal screen - without ATP; AID 1963318, 2024; hit rate 7.8% among 1,300; Potency, µM (top dose mostly 32.7 µM), inactives show top-dose activation (signal gain), actives largely listed as activators; Purified FLuc-C-HiBiT, Nano-Glo HiBiT luminescence, no ATP; shares compounds with FLuc inh-1; also: nearly all actives have a fitted effect of over 55% in size
# FLuc SDR ATP – Firefly luciferase (FLuc-C-HiBiT) SDR gain of signal screen - plus ATP; shares compounds with FLuc inh-1; purified FLuc-C-HiBiT + ATP, HiBiT complementation luminescence; Potency, µM (top dose mostly 32.7 µM), without a hit: top-dose activation (gain of signal), most hits filed as activators; hit rate 8.7% among 1,300;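 also: signal reports ligand binding via conformational change of the enzyme rather than luciferase catalysis; % of control where 0% means no effect; nearly all actives have a fitted effect of over 55% in size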
# FLuc inh-2 – Firefly luciferase (FLuc-C-HiBiT) enzymatic inhibition screen - Functional assay; shares compounds with FLuc inh-1; hit rate 42% among 1,300; AID 1963320, 2024; Potency, µM (series often up to 32.7 µM), for the others: top-dose activity change, negative = inhibition, usual class: inhibitors; purified FLuc-C-HiBiT enzyme, luciferin luminescence; also: % is scaled to controls: 0 for no effect and ±100 for the full control effect; nearly all actives have a fitted effect of over 70% in size
# * marks the source's active call; other numbers are inactive results; i = inactive; ? = inconclusive; . = no result given; [ ] = remark or other dose. Unless noted, calls follow the shape of the dose curve; as a rule, active = well fitted curve in the direction sought with a large enough effect; inconclusive = small, poorly fitted or top-dose-only effect, or another doubt; inactive = no such curve, though single readings can be large; an effect the other way counts as inactive or inconclusive. Potency is read from the fitted curve at half-maximal effect.
SMILES,NIH3T3 tox,FLuc inh-1,hNpr1 antagonist,HEK cytotox,FLuc SDR -ATP,FLuc SDR ATP,FLuc inh-2
COc1cccc(CNC(=O)N2c3ccccc3CC2c2noc(C3CCOCC3)n2)c1 (centres undefined),-29.7%,5.01µM*,-3.7%,-22.6%,13.7%,14.4%,?
O=C(O)CCSc1nnc(-c2ccc(Cl)cc2Cl)o1,.,.,.,.,?,0.7µM*,0.495µM*
COc1c(C)cccc1C(=O)Nc1ccc(-c2nc3ccccc3s2)c(Cl)c1,.,.,.,.,7.5%,6.5%,-15.5%
CC(C)CN1C[C@@H](C(=O)O)C[C@@H](C(=O)Nc2ccc(F)cc2)C1,3.6%,i,6.2%,2.9%,.,.,.
Cc1ccc(-c2noc(-c3ccccc3Br)n2)cc1,.,.,.,.,?,?,1.57µM*
COc1ccc(-c2cc3c(=O)n(CCNC(=O)c4cc(OC)cc(OC)c4)ccn3n2)cc1,-23.5%,i,-17.2%,-5.2%,.,.,.
CC(=O)N[C@@H]1C=C[C@@H](c2c(C)nn(-c3ccc(C(C)(C)C)cc3)c2C)C1,50.1µM*,14.1µM*,?,?,17.2%[49.3 µM],18.0%[49.3 µM],?
COc1ccc(C(=O)NC2CCN(c3cc(-c4ccccc4)[nH]n3)CC2)c(C)c1,?,i,-10.9%,?,.,.,.
Cc1cccc(N2CCN(C(=O)CSCc3ccc(F)cc3)CC2)c1C,.,.,.,.,11.9%,8.5%,-7.7%
CC(C)c1nc2nccc(-c3cccs3)n2n1,?,i,-8.6%,-27.8%,.,.,.
CC(C)Cc1noc(-c2ccc(N3CCC(O)CC3)nc2)n1,?,0.794µM*,8.91µM*,-26.8%,24.0%,?,5.56µM*
COc1ccc(-c2cnc([C@@H]3COCCN3Cc3nc4ccccc4n3C)[nH]2)cc1,?,i,?,?,.,.,.
O=C(Cc1ccccc1F)NCCc1noc(C2CC2)n1,-12.7%,i,-4.9%,-2.8%,.,.,.
COc1ccccc1OCCNC(=O)C1CCCN(Cc2ccncc2)CCC(=O)NCC1 (centres undefined),-1.7%,i,3.9%,i,.,.,.
Cc1csc(NC(=O)c2ccc3c(c2)OCC(=O)N(C)C3)n1,?,5.01µM*,.,-15.7%[172 µM],24.4%[49.3 µM],?,?
Cc1cc(F)ccc1OC1(C(=O)O)CCN(c2ncnc3nc[nH]c23)CC1,4.9%,i,3.9%,i,10.1%,6.7%,3.0%
Cc1ccc(C2=CC(c3ccccc3C)n3c(nc4ccccc43)N2)cc1 (centres undefined),.,.,.,.,?,?,4.42µM*
NC(=O)c1ccc(OC2CCN(C(=O)C3CCC3)CC2)nc1,-37.3%,i,-22.7%,?,.,.,.
O=C(Nc1nn(-c2cccc(F)c2)c2cccc(N3CCOCC3)c12)C1CCC1,?,7.94µM*,?,44.7µM*,?,11.3%,?
CCc1ccc(NC(=O)c2cc3ccccn3n2)cc1,.,.,.,.,?,?,1.76µM*
O=C(NCCC1CCCCC1)c1c[nH]c2ncccc12,?,5.62µM*,?,70.8µM*,?,18.3%[49.3 µM],18µM*
CCNC(=O)N[C@@H]1C=C[C@@H](c2c(C)nn(-c3ccc(C(F)(F)F)cc3)c2C)C1,?,1.58µM*,25.1µM*,22.4µM*,24.5%[49.3 µM],?,14.3µM*
Cc1cccc([C@H]2C[C@@H](O)[C@@H](O)[C@@H]2NC(=O)C2CCOCC2)c1,1.6%[174 µM],i,-0.2%[70.6 µM],i,.,.,.
Cc1cccc(NC(=O)c2c(N)sc3c2CCC(C)C3)c1 (centres undefined),.,.,.,.,7.5%,7.4%,?
O=C(c1nnc(CNc2ccccc2)n1-c1ccccc1)N1CCC[C@@H]1C(c1ccccc1)c1ccccc1,?,i,-29.7%,?,.,.,.
SMILES,NIH3T3 tox,FLuc inh-1,hNpr1 antagonist,HEK cytotox,FLuc SDR -ATP,FLuc SDR ATP,FLuc inh-2
CN(C)C(=O)c1ccc(-c2cc3c(cn2)CN(CCc2ccccc2)CCN3)cc1,?,i,-14.0%[70.6 µM],?,.,.,.
CNC(=O)[C@@H](c1ccccc1F)N1CCC[C@H]1C(=O)NCC(C)C,-6.2%[138 µM],i,-0.1%[70.6 µM],-13.1%[172 µM],.,.,.
COc1cc(Cl)ccc1-c1ccc(COc2ccc3c(cnn3CCC(=O)O)c2)cc1,-16.7%[138 µM],50.1µM*,-1.1%[70.6 µM],?,9.1%[49.3 µM],6.7%[49.3 µM],?
CC(C)(C)C1CCc2nc(NC(=O)c3cccc(Cl)c3)sc2C1 (centres undefined),.,.,.,.,17.3%,16.3%,2.48µM*
CN1Cc2ccc(C(=O)NCCOc3ccccc3)cc2OCC1=O,.,.,.,.,18.8%[49.3 µM],?,?
Nc1nc2c([nH]c(=O)n2C2CC(O)C(CO)O2)c(=O)[nH]1 (centres undefined),.,.,.,.,12.6%,10.8%,5.8%
O=C1Cc2c(-c3cccc4ccccc34)n[nH]c2CN1CCOc1ccccc1,44.7µM*,10µM*,?,44.7µM*,6.5%[49.3 µM],10.2%[49.3 µM],?
COc1cccc(CN2C(=O)C3(CCOCC3)CC2c2nnnn2C(C)(C)C)c1 (centres undefined),-12.5%,i,4.0%,-5.8%,.,.,.
O=C(O)c1cccc(-c2noc(-c3cc([N+](=O)[O-])cc([N+](=O)[O-])c3)n2)c1,.,.,.,.,6.0%,?,3.13µM*
CCOC(=O)C1(Cc2ccc(Cl)cc2)CCNCC1,?,i,1.7%,?,.,.,.
O=C1CC2(CCN(C(=O)C3CCN(C(=O)c4ccc(F)cc4)CC3)CC2)Oc2ccccc2N1,-24.8%,.,.,?,.,.,.
Cc1nn(-c2ccccc2)c2c1C(C1CC1)N(C1CCN(C(=O)NC(C)C)C1)C2=O (centres undefined),-19.7%,.,.,-3.3%,.,.,.
CCc1noc(-c2nc(-c3ccccc3C)no2)n1,-24.1%,14.1µM*,2.2%,?,9.2%,8.0%,-13.7%
Cc1cncc(C(=O)N2CCOc3c(O)cc(-c4nc5ccccc5s4)cc3C2)c1,?,?,-5.6%,39.8µM*,12.3%,8.0%,-10.8%
N#Cc1c(-n2ncnc2-c2cccc(Br)c2)sc2c1CCCCC2,.,.,.,.,31.4%,?,3.13µM*
